# Results: article PMC13494018
# A number with no mark means an inactive call. The rule behind the calls is not given here.
# B1: d4r5_design_ppi_122_dldesign_0_cycle1_af2pred (protein)
# chain: DAEKIAKADKLMEEAKKLAATGKKRKEALEKYKEAAALYAEVDPALAKEAIAKGQEALSEGRENEAEKRLK
# B2: d4r5_design_ppi_302_dldesign_0_cycle0_af2pred (protein)
# chain: SEAEKLYAEALQYANIAKSAYEVNKEAGKEEYKEAKKYVEKLKEVDPEKGEEAEKEVEEKKAEAEKEYEKK
# B3: d4r5_design_ppi_288_dldesign_0_cycle0_af2pred (protein)
# chain: MTKAENAAKILEYAAEADALGDKETAKKLRELAKKAREATAEEAKKLAKEAEKLLKEAEEKKEKEEKEEKEKKEEEEKK
# B4: d4r5_design_ppi_266_dldesign_0_cycle1_af2pred (protein)
# chain: GEEAKKALELAKKAVEEAKRGLALAKAGKLEEAAKELQKARELMAEALALGKKNPEVLEEVKKLAKEVKELIREAMEEAKKHR
# B5: d4r5_design_ppi_312_dldesign_0_cycle1_af2pred (protein)
# chain: DFEEAKKKAEEALKKLEELAKELGEEGKKLYEYAKKKFEKYSDDAASVEAAYYIIKGAYKKAEELLKEKKEKKKKEE
# B6: d4r5_design_ppi_251_dldesign_0_cycle1_af2pred (protein)
# chain: MEKLKEIEEAAKKKLEEGAKKGEEAFKKAITEANLLAASDPEYSKEARAAVKKLAKEKKKELEEKKKKEEEEKKLK
# B7: d4r5_design_ppi_66_dldesign_0_cycle1_af2pred (protein)
# chain: GAAEEAAKKAKEEADKAIEAAKKGEKEGAEALLKAAKKLAEAAQKALEAAAEYPEKREEFLKLAKELRKAAKEAEEKAKAEIEAKKKA
# B8: d4r5_design_ppi_197_dldesign_0_cycle1_af2pred (protein)
# chain: GKVEKEVKAAAEKAKKLVEEAKKLAESGDKETAKEGMKLAEEALKLAREAGKKAKKAGVKEELVKELEKLAEEAIEVRLDGLEVLAK
# B9: d4r5_design_ppi_185_dldesign_0_cycle1_af2pred (protein)
# chain: NEEALKKALEEAKKLVEEAGKKAGPEVQEKADRLIKVSERKRKLDPEAGALQGIFGAKGLEPDIDKELAKKIIEAFKKALELA
# B10: d4r5_design_ppi_147_dldesign_0_cycle1_af2pred (protein)
# chain: SVQERARLAAKATRAAHKAKVAAKKIIELGGDKEKAKKLAKEAEKALEKAEEAMADPSKLEELKKATEEAEKLAKEALKEYEKLLA
# B11: d4r5_design_ppi_300_dldesign_0_cycle0_af2pred (protein)
# chain: SEVEEKAKKLVKEAAESTPEEAKKKGREVVELAKEHPEVAPVAAKAADEAAEVAKKKDKEVYIILAKTSAQLDAIAA
# B12: d4r5_design_ppi_266_dldesign_0_cycle0_af2pred (protein)
# chain: HMLKKLALEKAKEALEKAKEGLKLAKEGKLEEAAKKLQEARELKAEALSLGKKEKSIKKIIEEKAKEVKKIIKEAQKEAKKKK
# B13: d4r5_design_ppi_142_dldesign_0_cycle0_af2pred (protein)
# chain: MEEKRLEALKSQVEHAGEAAEKYGKELGEEEVKKARELKEKALKASAEEARELLKELRKFGKELKKKVEAKKAA
# B14: d4r5_design_ppi_307_dldesign_0_cycle1_af2pred (protein)
# chain: GAREKAREESEKIRKELREKKKEAVAYVEAYLKKKAEANPEYAAEYEAKAEKVRNGGSGTATKALKEVKAEEAAEAAAKAAAA
# B15: d4r5_design_ppi_292_dldesign_0_cycle1_af2pred (protein)
# chain: SMAKELSEALREAVRAAREAVETRGEEVKEEMVELVYKAFDSDLEETKKIAEEIKRRAEEAREERRRRLE
# B16: d4r5_design_ppi_305_dldesign_0_cycle1_af2pred (protein)
# chain: KEKEMKKEVKKALEEAKKAAEEAIKSGDVKKLKEAAVKAQEAATVAKYIASKAKDKEVKKEAKKAAKEALELAKKVAEEAKKAE
# B17: d4r5_design_ppi_53_dldesign_0_cycle0_af2pred (protein)
# chain: MKEKQEEARNDAIIESAKMAGAKNPEIGKLLKKATELTLENEEGKEEAKKLIEEVAKKGEEDTAKKLEKAVEALVKKKKEEEKKKK
# B18: d4r5_design_ppi_73_dldesign_0_cycle0_af2pred (protein)
# chain: MKAVEELKERAKRRLKEAEEKHKENPLKGAAQAYAAAEYVKNFAEAAAKKYPEYKEELLAAGKEYAKELEEKAKEFEEEAKKLA
# B19: d4r5_design_ppi_186_dldesign_0_cycle0_af2pred (protein)
# chain: LEEVKEKAKEILEKAEKEMKAAKKVSEVNEIRRKGLKELAELGKSSSPEGKKIAYEKREELIEAAGEAMAKKL
# B20: d4r5_design_ppi_48_dldesign_0_cycle1_af2pred (protein)
# chain: KAEELLKKGEELMEEGINSENKEEGEKKVKEGAVYYKEGLIEKNPEEPVSEQVKKAKEIYEKYEKELKEKHEKK
# B21: d4r5_design_ppi_343_dldesign_0_cycle1_af2pred (protein)
# chain: GEEEEKKKKLNELQDEAAEAIGEVYLEAKKTGELELAKEVSKKVRKALKDPEEAKKAIEEAKKEAKKLKKKL
# B22: d4r5_design_ppi_337_dldesign_0_cycle0_af2pred (protein)
# chain: SHYEKAREYVKKAIKALKEGKEKEAKEYAKKAAEEIAKTDAEKAREIAKEMRKGVKEVGAGKVGGEMVALIQEARAEAAARNS
# B23: d4r5_design_ppi_305_dldesign_0_cycle0_af2pred (protein)
# chain: MEEKLKKEVEEALKKAEKAAKEAKASGDVKALKEAAMKANEAAAEARAYAAKSKDKETKKFAEEAAKKALELAKETVEAAKKAA
# B24: d4r5_design_ppi_64_dldesign_0_cycle1_af2pred (protein)
# chain: AAAGTATAETIVNLREAEHILKLLEKNKNIPKEQAEVFIKDSEEIIKEVEEALKKGLVSKELAEKALEAAKKALEAAKKAYKK
# B25: d4r5_design_ppi_205_dldesign_0_cycle1_af2pred (protein)
# chain: GEEEAKKAKEKAKKEAKELTDLVDEVAALSGAEAARAYAEKRAKNLVEKAAKEGPEAEKAAKEAAEKILKRAEEIAKAEA
# B26: d4r5_design_ppi_186_dldesign_0_cycle1_af2pred (protein)
# chain: VEEVKEKAEEVLKKATEAMKAAKTVEEVRKIRREGHKELRKLGEEGTPESKEIAYKYIEKLNEAAADAISKLL
# B27: d4r5_design_ppi_292_dldesign_0_cycle0_af2pred (protein)
# chain: MKAKETAKALREAVKAAQEAVKAKGEEVKPEMSKLLEEAASSDAEETKKIAEEIKKKAKEVKEEKKKEEE
# B28: d4r5_design_ppi_332_dldesign_0_cycle1_af2pred (protein)
# chain: DVEALVAEAVALIAGDPADAPAARAAAEAAAAALLDATLDDPAAVALLEALAAAAAANPHMADVAATLAKALATAKKIVADQKEATS
# B29: d4r5_design_ppi_320_dldesign_0_cycle1_af2pred (protein)
# chain: ATPEEQKKESDYFKEVQKLAKEKAEAAAADPEAKQLALNLPLAAADPEEGKKVAAQVDKRLAALKAAKAAAAA
# B30: d4r5_design_ppi_48_dldesign_0_cycle0_af2pred (protein)
# chain: KAEELFKKGLELVKEGIESEDKEKGKELVKKGSVLFREGLLEKYSEEPASEVVKIAQKIHEEWEKLLEEEFKKK
# B31: d4r5_design_ppi_63_dldesign_0_cycle1_af2pred (protein)
# chain: SLAEEAEKKLKEYAALRIEAGDLSEEEAKKTFKEIAKEAKELAKKLEADPNAKEVAKKAKKLAGAAESAAKAIEKA
# B32: d4r5_design_ppi_239_dldesign_0_cycle0_af2pred (protein)
# chain: MGKELQKLADEANKKAKAIAKTLKENLKLAKELSPELAKEAEAAKKALAAARLTFADDLEKGKEELKAVEKDVEALKAKIEKAAA
# B33: d4r5_design_ppi_284_dldesign_0_cycle1_af2pred (protein)
# chain: AAAEVQAKLEAAAKKAEELAKDPALKEAAEAAAKALTAAKSLPPEEAAPALVATNNALQDARFEATEKAFK
# B34: d4r5_design_ppi_196_dldesign_0_cycle0_af2pred (protein)
# chain: ALAEAVAAAAEAAAEAAKKNEVTKPIAEKLEEISKKAKELAKEAKENPELKEKAEKEAEKLREELKKLREEAKKLIAEKKAEEAAKA
# B35: d4r5_design_ppi_153_dldesign_0_cycle0_af2pred (protein)
# chain: LLEEVKKLSEEALKLAKEAKETGSEELREKAREKAKEALELGKKDPEALKIASEATQKMLEIWAEGKAKKNK
# B36: d4r5_design_ppi_307_dldesign_0_cycle0_af2pred (protein)
# chain: SAEKKAREESEKLREELRKKKEEAIARVKAYLAEKAKKDPSKAAEYEAKAKEVEAGGSGTATAALKEVKAEEAAEAAAKAAAA
# B37: d4r5_design_ppi_147_dldesign_0_cycle0_af2pred (protein)
# chain: SITERAKLAAEATRAAHRAEAAAKELIKLGGDKKEAEKLRKEAKKALEKAEEAAAKPEKLEELKKETEKAKKIAEEAKKELEELKK
# B38: d4r5_design_ppi_255_dldesign_0_cycle0_af2pred (protein)
# chain: SEVEETKKKLAEASAELSELAAEADANPALAAAGKLAREALKKARELGKEGEENPEKALELYKKALEYAEKALKEVKALIEKAK
# Target: VTCN1, Q7Z7D3
# Sequence (Q7Z7D3 whole entry): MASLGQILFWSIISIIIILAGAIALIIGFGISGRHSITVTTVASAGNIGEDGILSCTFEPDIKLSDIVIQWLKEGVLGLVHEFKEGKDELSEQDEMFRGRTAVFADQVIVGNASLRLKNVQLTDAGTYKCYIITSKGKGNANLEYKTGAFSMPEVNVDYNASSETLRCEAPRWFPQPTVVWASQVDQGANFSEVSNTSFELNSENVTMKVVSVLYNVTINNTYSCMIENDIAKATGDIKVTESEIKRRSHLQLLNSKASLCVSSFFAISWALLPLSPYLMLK
row,Binder,binding in a display sort
1,B1,not found
2,B2,not found
3,B3,not found
4,B4,not found
5,B5,not found
6,B6,not found
7,B7,not found
8,B8,not found
9,B9,not found
10,B10,not found
11,B11,not found
12,B12,not found
13,B13,not found
14,B14,not found
15,B15,not found
16,B16,not found
17,B17,not found
18,B18,not found
19,B19,not found

row,Binder,binding in a display sort
1,B20,not found
2,B21,not found
3,B22,not found
4,B23,not found
5,B24,not found
6,B25,not found
7,B26,not found
8,B27,not found
9,B28,not found
10,B29,not found
11,B30,not found
12,B31,not found
13,B32,not found
14,B33,not found
15,B34,not found
16,B35,not found
17,B36,not found
18,B37,not found
19,B38,not found
